Results from PubChem BioAssay (Tox21).
Results filed as inconclusive are left out. Active and inactive are the calls of the source. Unless noted, the call rests on the fitted dose curve.

Tests used:
[1] = Nuclear factor erythroid 2-related factor 2/antioxidant responsive element (Nrf2/ARE) small molecule agonists: qHTS cell viability counter screen in human keratinocytes (AID 1919968; active means well fitted curve in the direction sought with a large enough effect in the repeat runs; an effect the other way counts as inactive or inconclusive; further: nearly all actives have a fitted effect of over 55% in size; further: potency means the concentration at half of the fitted maximal effect)
How it was run: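 KeratinoSens cells (HaCaT keratinocytes stably carrying an ARE-luciferase reporter) were seeded at 1,500 cells/well and rested 5 h at 37 C/5% CO2. They were then exposed to compounds in DMSO for 23 h. Viability was read by CellTiter-Fluor fluorescence after 1 h.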

[2] = target: Gonadotropin-releasing hormone receptor (Homo sapiens) (UniProt P30968); test: Human gonadotropin-releasing hormone receptor (GnRHR) small molecule agonists, calcium flux assay in GnRHR-HEK293 cells (AID 1920063); further: nearly all actives have a fitted effect of over 35% in size; further: potency means the concentration at half of the fitted maximal effect
How it was run: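 HEK293 cells stably expressing human GnRHR were plated 18 h at 37 °C, loaded with calcium dye 1 h at 37 °C, then given compound in agonist mode; fluorescence (Ex/Em 480/540) read kinetically for 3 min at 1 s intervals.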

[3] = target: KiSS-1 receptor (Homo sapiens) (UniProt Q969F8); test: Human kisspeptin (KISS1R) small molecule agonists, calcium flux assay in KISS1R-HEK293 cells (AID 1920064; active means well fitted curve in the direction sought with a large enough effect in the repeat runs; an effect the other way counts as inactive or inconclusive)
How it was run: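 HEK293 cells stably expressing human KISS1R were plated 18 h at 37 °C, loaded with calcium dye for 1 h at 37 °C, then given compound by pin tool. Fluorescence (Ex/Em 480/540) was read kinetically for 3 min.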

[4] = p53 small molecule agonists, cell-based qHTS assay with human liver microsomes (AID 1963577)
How it was run: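 p53RE-bla cells, 4,000/well, compound added after 5 h, with human liver microsomes 0.5 mg/mL and NADPH 0.5 mg/mL final; 16 h at 37 C, then LiveBLAzer 2 h RT, fluorescence.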

[5] = p53 small molecule agonists, cell-based qHTS assay with rat liver microsomes (AID 1963578)
How it was run: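 p53RE-bla cells, 4,000/well, pre-incubated 5 h, then given compounds plus rat liver microsomes (0.5 mg/mL final) and NADPH (0.5 mg/mL final). Incubation 16 h at 37 C; beta-lactamase reporter read by LiveBLAzer fluorescence after 2 h at room temperature.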

[6] = p53 small molecule agonists, cell-based qHTS assay with human liver microsomes: qHTS cell viability counter screen (AID 1963579); further: nearly all actives have a fitted effect of over 45% in size
How it was run: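 p53RE-bla cells, 4,000/well, dosed 5 hours after plating, with human liver microsomes (0.5 mg/mL final) plus NADPH (0.5 mg/mL final), 16 hours at 37 C. Viability read as CellTiter-Glo luminescence after 30 min at room temperature.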

[7] = p53 small molecule agonists, cell-based qHTS assay with rat liver microsomes: qHTS cell viability counter screen (AID 1963580); further: nearly all actives have a fitted effect of over 45% in size
How it was run: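 Intracellular ATP, by CellTiter-Glo luminescence, defines viability. HCT-116 p53RE-bla cells, 4,000 per well, were compound-treated in the presence of rat liver microsomes and NADPH for 16 h at 37 C.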

[8] = p53 small molecule agonists, cell-based qHTS assay: qHTS cell viability counter screen (AID 1963581); further: nearly all actives have a fitted effect of over 45% in size
How it was run: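 p53RE-bla HCT-116 cells were exposed to compounds for 16 h at 37 C; after the beta-lactamase FRET read in the same wells, CellTiter-Glo was added and luminescence (intracellular ATP) read after 30 min at room temperature.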

[9] = p53 small molecule agonists, cell-based qHTS assay (AID 1963582; active means well fitted activation curve with a large enough effect in the signal ratio in the repeat runs, not every such curve was filed as active; the % refers to the signal ratio)
How it was run: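 p53RE-bla beta-lactamase reporter cells rested 5 h at 37 C/5% CO2, then received compounds in DMSO by pin transfer and were incubated 16 h at 37 C. LiveBLAzer B/G FRET substrate was loaded for 2 h at room temperature before fluorescence reading.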

[10] = target: 5-hydroxytryptamine receptor 2A (Homo sapiens) (UniProt P28223); test: 5-hydroxytryptamine receptor 2A (HTR2A) small molecule antagonists, cell-based qHTS assay (AID 1963586); further: nearly all actives have a fitted effect of over 45% in size
How it was run: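 Antagonist-mode intracellular calcium assay: DOI (4 nM) added after 5 min compound pre-incubation at room temperature to dye-loaded HTR2A-CHO cells. Fluorescence followed for 3 min, sampled every second.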

[11] = target: 5-hydroxytryptamine receptor 2A (Homo sapiens) (UniProt P28223); test: 5-hydroxytryptamine receptor 2A (HTR2A) small molecule agonists, cell-based qHTS assay (AID 1963587); further: nearly all actives have a fitted effect of over 30% in size; further: potency means the concentration at half of the fitted maximal effect
How it was run: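 Kinetic calcium-flux fluorescence (2 min, 1 sec intervals) after compound addition in agonist mode. HTR2A-CHO cells were cultured 18 h, then dye-loaded 1 h at 37 C.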

[12] = target: Muscarinic acetylcholine receptor M1 (Homo sapiens) (UniProt P11229); test: Cholinergic receptor muscarinic 1 (CHRM1) small molecule antagonists, cell-based qHTS assay (AID 1963588); further: nearly all actives have a fitted effect of over 40% in size
How it was run: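 CHRM1-CHO calcium-flux assay, antagonist mode. Cells were seeded 18 h, dye-loaded 1 h at 37 C and given compound for 5 min at RT, then acetylcholine was added at 50nM. FDSS fluorescence was read 3 min; 15 concentrations, three runs.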

[13] = target: Muscarinic acetylcholine receptor M1 (Homo sapiens) (UniProt P11229); test: Cholinergic receptor muscarinic 1 (CHRM1) small molecule agonists, cell-based qHTS assay (AID 1963589); further: nearly all actives have a fitted effect of over 35% in size
How it was run: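 CHO cells stably expressing human CHRM1, seeded 18 h at 37 C/5% CO2, dye-loaded 1 h at 37 C, then given compound in agonist mode; intracellular calcium fluorescence read kinetically at 1 s intervals. Fifteen concentrations, three independent runs.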

[14] = target: Beta-2 adrenergic receptor (Homo sapiens) (UniProt P07550); test: Adrenergic beta2 receptor (ADRB2) small molecule antagonists, cell-based qHTS assay (AID 1963592); further: series mostly up to about 92 µM; nearly all actives have a fitted effect of over 50% in size
How it was run: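 Cells (CHO, stable ADRB2 overexpression) incubated 18-20hr at 37C; compounds added from DMSO; agonist mix (1nM isoproterenol, 100uM IBMX, 25uM Ro-20-1724) added; 0.5hr RT; d2-cAMP and anti-cAMP-cryptate added; 1hr RT; 665/615 nm read.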

[15] = target: D(2) dopamine receptor (Homo sapiens) (UniProt P14416); test: Dopamine D2 receptor (DRD2) small molecule agonists, cell-based qHTS assay (AID 1963594); further: nearly all actives have a fitted effect of over 35% in size
How it was run: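 cAMP accumulation in DRD2-HEK293 cells measured by HTRF after 1 h detection; compounds added 10 min before NKH477 (200nM […]) forskolin-analogue stimulation, 30 min at room temperature, with Ro20-1724 present at 0.1 mM final.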

[16] = G protein-coupled receptor (GPCR) small molecule agonists, calcium flux assay: HEK293 wild type cell line counter screen (AID 1920065)
How it was run: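 Cells were plated and cultured 18 h at 37 C/5% CO2, then loaded with calcium dye for 1 h at 37 C. Compounds in DMSO were pin-transferred in agonist mode, and fluorescence (Ex/Em 480/540) was read kinetically for 3 min at 1 s intervals.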

[17] = cAMP Responsive Elements (CRE) small molecule agonists, cell-based qHTS assay (AID 1963590)
How it was run: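 CRE-bla HEK 293T cells in DMEM with 10% dialyzed FBS, NEAA, pyruvate and 25 mM HEPES were plated 18 h at 37 C/5% CO2, then exposed to compounds in DMSO for 3 h before LiveBLAzer B/G FRET substrate addition.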

[18] = cAMP Responsive Elements (CRE) small molecule antagonists, cell-based qHTS assay (AID 1963591; active means well fitted inhibition curve with a large enough effect in the signal ratio in the repeat runs, not every such curve was filed as active; the % refers to the signal ratio)
How it was run: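 CRE-bla HEK293T cells were plated 18 h at 37 °C/5% CO2, pinned with compound in DMSO, then stimulated with NKH477 at 0.25 uM final for 3 h. LiveBLAzer B/G FRET substrate was added and plates incubated 2 h at room temperature.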

[19] = target: Beta-2 adrenergic receptor (Homo sapiens) (UniProt P07550); test: Adrenergic beta2 receptor (ADRB2) small molecule agonists, cell-based qHTS assay (AID 1963593);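 further: CHO cells stably overexpressing human ADRB2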
How it was run: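 CHO cells stably over-expressing ADRB2 were plated overnight at 37C, then dosed with compounds plus a stimulation mix containing 100uM IBMX and 25uM Ro-20-1724 for 0.5hr at room temperature. cAMP was measured by HTRF competition, 1hr.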

[20] = target: D(2) dopamine receptor (Homo sapiens) (UniProt P14416); test: Dopamine D2 receptor (DRD2) small molecule antagonists, cell-based qHTS assay (AID 1963595; active means well fitted inhibition curve with a large enough effect in the signal ratio in the repeat runs, with a control signal flat; the % refers to the signal ratio)
How it was run: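 HTRF cAMP read-out at 665 and 620 nm emission (340 nm excitation). Antagonist mode: compounds were tested against 12 nM quinpirole in DRD2-HEK293 cells, with 200 nM NKH477 raising cAMP and 0.1 mM Ro20-1724 blocking its breakdown.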

Measured: Potency

Sequence of Muscarinic acetylcholine receptor M1 (Homo sapiens) (P11229 whole entry, looked up): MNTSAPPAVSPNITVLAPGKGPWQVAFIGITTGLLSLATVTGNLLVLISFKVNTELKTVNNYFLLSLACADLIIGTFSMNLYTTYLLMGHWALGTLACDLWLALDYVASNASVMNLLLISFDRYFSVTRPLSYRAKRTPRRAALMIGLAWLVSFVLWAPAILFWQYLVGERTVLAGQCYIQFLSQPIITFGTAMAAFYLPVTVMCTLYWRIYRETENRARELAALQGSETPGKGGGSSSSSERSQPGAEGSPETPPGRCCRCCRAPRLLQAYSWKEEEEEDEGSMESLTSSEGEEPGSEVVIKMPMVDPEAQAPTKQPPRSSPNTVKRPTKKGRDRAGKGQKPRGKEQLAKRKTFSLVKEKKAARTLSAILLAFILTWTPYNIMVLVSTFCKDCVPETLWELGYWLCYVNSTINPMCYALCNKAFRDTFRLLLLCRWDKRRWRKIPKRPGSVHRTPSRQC
Sequence of Beta-2 adrenergic receptor (Homo sapiens) (P07550 whole entry, looked up): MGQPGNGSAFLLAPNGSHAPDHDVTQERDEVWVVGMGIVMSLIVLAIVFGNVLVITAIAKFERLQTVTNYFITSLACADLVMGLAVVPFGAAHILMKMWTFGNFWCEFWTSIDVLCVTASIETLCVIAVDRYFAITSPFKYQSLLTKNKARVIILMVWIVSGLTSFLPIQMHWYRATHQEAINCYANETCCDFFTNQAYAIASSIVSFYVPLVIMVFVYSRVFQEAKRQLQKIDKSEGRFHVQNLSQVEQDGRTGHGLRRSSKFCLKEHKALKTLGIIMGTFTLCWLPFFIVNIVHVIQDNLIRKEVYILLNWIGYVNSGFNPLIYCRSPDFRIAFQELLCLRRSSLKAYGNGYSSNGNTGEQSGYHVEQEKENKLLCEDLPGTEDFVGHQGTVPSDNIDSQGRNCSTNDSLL
Sequence of KiSS-1 receptor (Homo sapiens) (Q969F8 whole entry, looked up): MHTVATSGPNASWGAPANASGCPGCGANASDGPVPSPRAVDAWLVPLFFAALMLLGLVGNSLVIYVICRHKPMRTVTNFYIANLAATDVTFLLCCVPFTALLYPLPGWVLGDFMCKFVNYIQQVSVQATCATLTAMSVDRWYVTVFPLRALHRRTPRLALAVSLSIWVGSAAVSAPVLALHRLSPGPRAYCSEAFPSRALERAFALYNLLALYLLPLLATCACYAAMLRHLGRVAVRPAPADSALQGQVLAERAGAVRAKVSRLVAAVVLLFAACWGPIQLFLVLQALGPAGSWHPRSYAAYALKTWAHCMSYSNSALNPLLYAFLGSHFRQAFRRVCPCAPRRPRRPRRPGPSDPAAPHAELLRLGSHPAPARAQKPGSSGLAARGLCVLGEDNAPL
Sequence of 5-hydroxytryptamine receptor 2A (Homo sapiens) (P28223 whole entry, looked up): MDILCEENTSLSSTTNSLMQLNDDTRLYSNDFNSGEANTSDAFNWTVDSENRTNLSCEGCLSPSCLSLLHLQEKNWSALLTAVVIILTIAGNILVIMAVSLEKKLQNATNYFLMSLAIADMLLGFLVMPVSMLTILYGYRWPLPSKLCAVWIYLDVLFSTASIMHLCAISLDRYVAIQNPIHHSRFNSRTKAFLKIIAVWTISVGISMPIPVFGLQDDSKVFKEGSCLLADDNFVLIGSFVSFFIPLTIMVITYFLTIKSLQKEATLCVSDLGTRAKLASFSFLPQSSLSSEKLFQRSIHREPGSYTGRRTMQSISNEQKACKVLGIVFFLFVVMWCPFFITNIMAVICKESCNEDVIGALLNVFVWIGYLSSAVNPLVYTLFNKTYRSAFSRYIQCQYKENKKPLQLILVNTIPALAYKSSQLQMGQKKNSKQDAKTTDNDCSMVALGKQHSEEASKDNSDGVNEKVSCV
Sequence of Gonadotropin-releasing hormone receptor (Homo sapiens) (P30968 whole entry, looked up): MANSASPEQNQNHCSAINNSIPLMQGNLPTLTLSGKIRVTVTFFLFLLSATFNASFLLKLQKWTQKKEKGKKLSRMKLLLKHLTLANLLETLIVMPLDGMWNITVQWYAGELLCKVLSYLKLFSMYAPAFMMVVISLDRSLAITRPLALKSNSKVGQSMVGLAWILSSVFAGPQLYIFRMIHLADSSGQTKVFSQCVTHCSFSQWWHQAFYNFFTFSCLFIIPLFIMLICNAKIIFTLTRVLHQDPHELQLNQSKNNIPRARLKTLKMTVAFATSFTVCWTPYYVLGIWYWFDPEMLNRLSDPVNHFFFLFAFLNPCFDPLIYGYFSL
Sequence of D(2) dopamine receptor (Homo sapiens) (P14416 whole entry, looked up): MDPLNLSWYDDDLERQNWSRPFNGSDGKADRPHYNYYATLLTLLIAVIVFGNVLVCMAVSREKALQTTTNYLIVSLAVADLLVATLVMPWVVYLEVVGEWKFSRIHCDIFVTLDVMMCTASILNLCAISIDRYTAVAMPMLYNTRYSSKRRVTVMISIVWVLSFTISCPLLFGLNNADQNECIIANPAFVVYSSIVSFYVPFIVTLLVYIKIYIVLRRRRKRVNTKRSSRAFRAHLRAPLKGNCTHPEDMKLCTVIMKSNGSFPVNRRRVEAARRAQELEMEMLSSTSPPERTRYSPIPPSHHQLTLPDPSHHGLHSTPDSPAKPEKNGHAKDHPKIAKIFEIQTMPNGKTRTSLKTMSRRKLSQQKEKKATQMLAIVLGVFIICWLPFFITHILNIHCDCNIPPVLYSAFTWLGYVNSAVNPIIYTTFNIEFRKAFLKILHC

FC(F)(F)c1cccc(C2=CCN(CCc3ccc4ccccc4c3)CC2)c1
inactive: [1] | [2] | [3] | [4] | [5] | [6] | [7] | [8] | [9] | [10] | [11] | [12] | [13] | [14] | [15]

C[C@H]1CC[C@@H]2[C@@H](C)[C@H]3[C@H](C[C@H]4[C@@H]5CC=C6CC(O[C@@H]7O[C@H](CO)[C@H](O)[C@H](O[C@@H]8O[C@H](CO)[C@@H](O)[C@H](O)[C@H]8O)[C@H]7O[C@H]7O[C@@H](C)[C@H](O)[C@@H](O)[C@H]7O)CC[C@]6(C)[C@H]5CC[C@]34C)N2C1 (stereo partly drawn)
active: [1] 22.4 µM | [2] 10.1 µM | [11] 63.7 µM
inactive: [3] | [16] | [7] | [8] | [10] | [12] | [13] | [17] | [18] | [14] | [19] | [20]

CON(C)C(=O)Nc1ccc(Br)c(Cl)c1
inactive: [1] | [2] | [3] | [16] | [6] | [7] | [11] | [12] | [13] | [17] | [18] | [14] | [15] | [20]

CCC/C(=N\OCC)C1=C(O)CC(CC(C)SCC)CC1=O (stereo not drawn)
inactive: [1] | [2] | [3] | [5] | [6] | [7] | [8] | [9] | [10] | [11] | [12] | [13] | [15] | [20]
